Measurements reported in ChEMBL document CHEMBL3988442, “University of Dundee, Small-Polar-MMV Screening Library” (2021).

What was measured:
[1] = target: T1, Aspartate--tRNA(Asp/Asn) ligase (Mycobacterium tuberculosis (strain ATCC 25618 / H37Rv)) (UniProt P9WFW3); assay: Assay for Asp RNA synthetase-1 from Mycobacterium tuberculosis; format: functional; set-up: scale not given: direction of the effect not stated beside the values; details: 30 µM; note: in the data most compounds retested in dose-response had high values
T1 sequence (whole entry): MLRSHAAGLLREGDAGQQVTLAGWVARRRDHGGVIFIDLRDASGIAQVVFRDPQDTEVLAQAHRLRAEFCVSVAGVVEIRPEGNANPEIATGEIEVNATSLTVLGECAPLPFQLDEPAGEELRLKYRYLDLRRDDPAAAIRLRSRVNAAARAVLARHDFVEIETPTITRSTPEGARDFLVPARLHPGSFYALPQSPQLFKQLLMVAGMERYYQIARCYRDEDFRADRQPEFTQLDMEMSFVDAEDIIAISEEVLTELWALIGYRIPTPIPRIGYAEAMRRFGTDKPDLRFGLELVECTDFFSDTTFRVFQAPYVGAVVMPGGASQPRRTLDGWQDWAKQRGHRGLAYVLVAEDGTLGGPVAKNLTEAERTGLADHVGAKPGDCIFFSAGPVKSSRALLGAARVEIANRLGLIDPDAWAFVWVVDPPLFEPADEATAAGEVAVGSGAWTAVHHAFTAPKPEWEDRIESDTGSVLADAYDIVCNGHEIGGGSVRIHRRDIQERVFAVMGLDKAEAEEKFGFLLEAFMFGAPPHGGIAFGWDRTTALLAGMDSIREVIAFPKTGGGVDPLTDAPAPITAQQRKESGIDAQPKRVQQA

[2] = target: Shiga toxin 2 (Escherichia coli O157:H7) (UniProt P09385+P09386); assay: E. coli 0.157:H7 Shiga Toxin SOP - stx2 screening assay; format: functional; set-up: scale not given: direction of the effect not stated beside the values; details: 30 µM

Compound	Percent Effect [1]	Percent Effect [2]
O=C(NCC1(N2CCOCC2)CCSC1)Nc1ccc(F)cc1 (stereo not given)	2%	-8.73%
Cn1cc(CN2CCCC3(CCN(Cc4cccnc4)C3=O)C2)cn1 (stereo not given)	-1.18%	-7.77%
O=C(NCc1ccccc1)[C@H]1C[C@@H]2CN(S(=O)(=O)C3CC3)C[C@H]1O2	6.82%	2.32%
Cc1csc(N2CCN(C(=O)CCn3cncn3)CC2)n1	-4.23%	-2.86%
CC(C)c1nnc2n1CCN(C(=O)c1cccc(C(F)(F)F)c1)C2	0.896%	-0.987%
CCc1ccc(CN2CCC3(CC2)CC(N2CCN(C)CC2)CO3)cc1 (stereo not given)	2.64%	1.21%
CCC(=O)N1CCCC1c1nccnc1Nc1ncccn1 (stereo not given)	1.12%	2.75%
CCNc1cc2c(nn1)CCN(C(=O)Cc1noc3ccccc13)C2	-2.87%	24.9%
Cc1ccc(CN2CCc3ncnc(C4CC4)c3CC2)s1	9.9%	-8.76%
Cc1ccc(CN2CCC[C@]3(C(=O)O)CN(c4ncccn4)C[C@@H]3C2)o1	7.77%	-25.5%
Cc1cccc(-c2noc(CN3CCCC3Cn3cccn3)n2)c1 (stereo not given)	-8.22%	28.6%
CN(Cc1nc2c(cnn2C)c(=O)[nH]1)Cc1ccc(F)cc1F	-2.26%	-10.7%
CCOC(=O)[C@]12CCCN(Cc3nccs3)C[C@H]1CN(CCN(C)C)C2	6.19%	-7.56%
O=C1CC(c2cccc(O)c2)c2sc(C(=O)O)c(-c3ccccc3)c2N1 (stereo not given)	-3.78%	-24.7%
CCNC(=O)c1nc2c(s1)CCCN2S(C)(=O)=O	7.8%	-17.3%
CN1CC(=O)N(c2cccc(F)c2)CC12CCN(S(C)(=O)=O)C2 (stereo not given)	-0.565%	8.46%
O=C(NCCn1ccnc1)N1CCN(Cc2cccs2)CC1	0.0694%	-34.2%
CCC1c2ccsc2CCN1C(=O)NCCNc1ncccn1 (stereo not given)	-3.52%	10.9%
CN(CC1CCCCC1)C(=O)c1ccc(-n2ncc(C#N)c2N)cc1	-2.55%	-24.4%
O=C(NCCCn1ccnc1)N1CCCC1c1cccs1 (stereo not given)	-2.61%	-5.52%
CCc1nc(C)c([C@H]2CN(C)C[C@@H]2C(=O)Nc2ccc(OC)cc2)[nH]1	-1.19%	9.62%
Cc1nc(C)c(CC(=O)N2C[C@H]3CC[C@@H]2CN(C(=O)N(C)C)C3)c(=O)[nH]1	0.0987%	-13.6%
Cc1cc(C2CCCN2Cc2cc(=O)n(C)c(=O)n2C)on1 (stereo not given)	0.485%	14.1%
COc1ccc(-n2ccc(C(=O)NCCN3CCCCC3C)n2)cc1 (stereo not given)	4.6%	-18.1%
Cc1ccc(OCC(O)CN2CCC(Cn3cccn3)CC2)cc1 (stereo not given)	-1.46%	-51.7%

Compound	Percent Effect [1]	Percent Effect [2]
O=C(NCc1cccnc1-n1cccn1)C1CC(=O)N(CC2CC2)C1 (stereo not given)	-2.05%	10.1%
CC(C)c1nc(CN2CCCCC2)cs1	-3.66%	7.17%
CCOc1ccccc1C1CCCN1 (stereo not given)	2.67%	-3.4%
CS(=O)(=O)N1Cc2nccn2CC(Cn2ncccc2=O)C1 (stereo not given)	1.17%	-8.61%
O=C(CN1CCc2c(ncn2C2CC2)C1)NC1CC1	-0.0146%	5.91%
CCc1nc(CC(=O)N2CCN(c3cnccn3)CC2)cs1	-3.74%	-11.5%
CS(=O)(=O)NCCNC(=O)C1(c2cccc(Cl)c2)CC1	-2.17%	-2.54%
COc1ccc(CN2CCC(O)CC2)c(OC)c1	-2.06%	7.95%
O=C(NCC1CC1)C1CSCN1S(=O)(=O)c1cccc(F)c1 (stereo not given)	2.56%	-5.9%
N#Cc1ccc(CNCC(C(=O)N2CCOCC2)c2ccccc2)cc1 (stereo not given)	24.2%	-26%
Cc1cnn(C(C)C2CC2)c1NC(=O)c1ccncc1 (stereo not given)	4.07%	1.34%
CCN1CCC2(CC1)CC(NC(=O)NC)c1cc(C)ccc12 (stereo not given)	-5.21%	-9.91%
Cn1nc(C(=O)NCc2ccccn2)c2c1CCS(=O)(=O)C2	-0.726%	-22.4%
O=C(CN1CCCS1(=O)=O)NCCOc1ccc2c(c1)CCC2	-5.23%	9.97%
CCCNC(=O)c1ccc(NC(=O)c2cccc(OCC)c2)cc1	2.98%	-85.2%
CC(=O)c1cccc(OCC(=O)NS(=O)(=O)c2ccc(C)s2)c1	-3.8%	-7.24%
CC(C)C(NC(=O)N1CCN(c2ccc(Cl)cc2)CC1)C(=O)NC1CC1 (stereo not given)	-3.72%	7.46%
CCc1nc(CN2CCN(c3ncnc4cc(F)ccc34)CC2)no1	-1.46%	-69.6%
COc1cccc(F)c1C(=O)N1C[C@@H](CN(C)CCO)[C@@H](CO)C1	-0.268%	-11.4%
CC(C)NC(=O)C1CN(C(=O)Nc2ccccc2)CC12CCOCC2 (stereo not given)	12.7%	-4.72%
COCCC(=O)N1C[C@H]2CN(Cc3cccc(C)n3)C(=O)[C@H]2C1	0.774%	-18.7%
CN(C)C(=O)N1C[C@H](Oc2ccccn2)[C@H]2OCCC[C@H]21	2.67%	-3.38%
Cc1nc2ccccn2c1CN(Cc1cccnc1)CC1CCCO1 (stereo not given)	8.51%	-8.1%
Cc1cc(N2CCC(c3nnc(CN(C)C)n3C3CC3)CC2)ccn1	5.21%	-33.5%
Cc1nn(C)c(C)c1C1CCCN1C(=O)CCCn1cccn1 (stereo not given)	-2.95%	10.6%

Compound	Percent Effect [1]	Percent Effect [2]
CCn1cnnc1CNC(=O)N1CCN(c2cccs2)CC1	-5.34%	-43.6%
Cc1cccc(CN2CCC3(CCN(Cc4ccccn4)C3)C2=O)c1 (stereo not given)	0.956%	-19.6%
O=C1CC2(CCN(CC3CCOC3)CC2)CN1Cc1cc(F)cc(F)c1 (stereo not given)	-4.88%	2.13%
O=C(NCc1ccc(-n2cncn2)nc1)c1ccoc1	3.8%	-9.83%
Cn1c(C(F)(F)F)nn(CCNC(=O)CSCc2ccccc2)c1=O	-5.63%	4.5%
Cc1csc(N2CCCN(C(=O)C(C(C)C)n3cncn3)CC2)n1 (stereo not given)	-2.24%	15.4%
NC(=O)C(CNC(=O)COCC(F)(F)F)Cc1ccc(F)cc1 (stereo not given)	0.689%	4.66%
CC(C)c1nc(C(=O)N2CCCC(n3cncn3)C2)c[nH]1 (stereo not given)	-5.02%	-8.87%
CC(C)CCN1CCNC(=O)C1CC(=O)N1CCc2sccc2C1 (stereo not given)	-3.89%	-7.76%
O=C(CCc1cc2n(n1)CCCN(Cc1ccccc1F)C2)NC1CC1	-1.95%	-4.17%
CC(C)c1cc(C(=O)N(C)Cc2cccc3ncccc23)n(C)n1	-4.72%	-15%
CN(CCNC(=O)c1scnc1Cl)c1ccccc1	2.87%	-17.4%
CCc1ncncc1C(=O)N1CCCN(Cc2ccc(C)cc2)CC1	7.33%	16.1%
Cn1cc(CN2CC[C@H]3O[C@H](C(=O)NCc4ccco4)CC[C@H]32)cn1	5.47%	-27.7%
COc1cccc(N2CCN(CC(O)c3cc(C)ccc3C)CC2)c1 (stereo not given)	9.16%	-19.7%
O=C(NC1CC1)[C@@H]1CCO[C@@H]2CCN(C3CCOCC3)C[C@@H]21	-3.45%	-22%
Cc1ncnc2c1CCN(Cc1ccc3c(c1)OCO3)CC2	-0.729%	-19.3%
O=C(c1cccc2c1OCCO2)N1CCCC(n2ccnc2)C1 (stereo not given)	-1.01%	21.1%
CCn1ccnc1CN1CCN(CC(=O)NC(=O)NC2CC2)CC1	-2.79%	24.4%
O=C1C[C@H]2[C@@H](CCN2C(=O)c2ccccc2)N1CCN1CCOCC1	-3.74%	-0.799%
CO[C@H]1CN(C(=O)c2ccccn2)[C@@H]2CCCO[C@H]12	1.27%	0.669%
Cn1cc(NC(=O)N2CCC(c3ccccc3)CC2)ccc1=O	55%	21.8%
O=C(NCc1csc(Br)c1)c1ccc(=O)[nH]n1	-0.83%	-13.6%
Cc1cnc(CN(C)C2CCN(CCc3ccccn3)CC2)cn1	4.34%	10.4%
NC[C@H]1CC[C@H](C(NC(=O)c2ccccc2)c2ccccn2)CC1 (stereo not given in full)	1.63%	-25.2%

Compound	Percent Effect [1]	Percent Effect [2]
CC(Cn1cccn1)NC(=O)Nc1nccs1 (stereo not given)	-0.364%	2.8%
O=C(C[C@@H]1COC[C@H]2CN(Cc3ccc(F)cc3)C[C@@H]12)N1CCOCC1	2.03%	-38.2%
c1ccc(C2CCN(c3cncc(-n4cccn4)n3)CC2)cc1	-0.999%	-5.12%
Cc1nc(CN2CCCC(N(C)CCc3ccncc3)C2)no1 (stereo not given)	0.35%	22.9%
COc1ccc(CC(=O)N2CCCC(n3cc(C)cn3)C2)cc1F (stereo not given)	-0.544%	12.2%
Cc1nc(N)cc(C2CN(C(=O)c3ccn(C)n3)CCO2)n1 (stereo not given)	-1.09%	3.51%
CC(C)c1nn(C)c(N2CCOCC2)c1CN[C@H](C)CO	-1.94%	30.8%
Cc1ccccc1-c1cc(NC(=O)CC(C)C)n(CCO)n1	-0.569%	-1.82%
CCc1csc(CCNC(=O)C2CC(=O)N(C(C)C)C2)n1 (stereo not given)	-1.9%	-30.4%
Cc1cnn(CC2CCCCN2Cc2cc(C)on2)c1 (stereo not given)	-5.5%	-7.45%
CCc1noc(CNc2cc(F)ccc2OCC2CCCO2)n1 (stereo not given)	0.569%	-4.24%
O=C(NCc1ccco1)[C@H]1C[C@H]2OCC[C@H]2N(C(=O)c2ccco2)C1	3.58%	6.55%
Cc1ccc(-c2cc(N)c(=O)n(CC(=O)NCC3CC3)n2)s1	4.48%	3.54%
CN(Cc1nnc(C2CC2)o1)C1CCN(CCCc2cnn(C)c2)C1 (stereo not given)	5.28%	-45.6%
CCc1nc2n(n1)CC(NCc1noc(-c3ccccc3)n1)CC2 (stereo not given)	-2.95%	-17.9%
CC(C)OCCN1CCN(C(=O)c2cccc(CC#N)c2)CC1	2.85%	-12.3%
O=C(NCc1cc[nH]n1)NCC(c1ccccc1Cl)N1CCCC1 (stereo not given)	5.68%	4.8%
CCN(CC1CCOC1)C(=O)c1ccccc1N1CCOCC1 (stereo not given)	-0.562%	23.4%
O=C(c1ccsc1)N1CC(C(=O)N2CCOCC2)C2(CCOCC2)C1 (stereo not given)	-3.83%	-2.66%
CCN(Cc1cccc(Cl)c1)Cc1nc2c(cnn2C)c(=O)[nH]1	-2.28%	31.3%
O=C(NCc1ccco1)C1CCCN1Cc1nc(-c2ccco2)no1 (stereo not given)	3.58%	23.3%
O=S(=O)(NC1=NCN(CCc2cccs2)CN1)c1ccc(F)cc1	-0.523%	-18.8%
CN(C(=O)Cc1ccc2c(c1)OCCO2)C1CCCC1	-2.52%	0.101%
O=C1COC2(CCN(Cc3ccc(F)cc3)CC2)CN1	0.549%	11.4%
CCc1nnc2n1CCN(Cc1ccc(C(=O)N3CCCC3)cc1)C2	-3.93%	-0.0173%
